A selection: hits, their analogues and other compounds. The true share with any hit is near 4.6%.
tim23-1 inh – growth inhibitors of tim23-1 mutant yeast; inhibition, % at 20 µM; S. cerevisiae tim23-1 growth, BacTiter-Glo luminescence, 24 h; actives 1.3% (n = 330,000);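 active means growth inhibition of the mutant yeast at or above 50%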;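 further: temperature-sensitive mutant grown at 25 °C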
SKKanGAS inh – inhibitors of SKKanGAS S. pyogenes growth in kanamycin (SK-promoter or general growth effect); BacTiter-Glo, 6 h; inhibition, % at 7.5 µM; actives 1.3% (n = 300,000); AID 1662;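 active means mean replicate score, as percent of positive control median, at least 50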;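 further: strain carries kanamycin resistance gene driven by streptokinase promoter and grows in 40 µg/ml kanamycin; loss of luminescence reflects streptokinase promoter inhibition or plain growth inhibition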
NALP3 yeast inh – blocks the NALP3 inflammasome reconstituted in yeast | inhibition, % at 10 µM | actives 0.39% (n = 330,000) | Yeast reconstituted NLRP3/ASC/caspase-1, beta-gal luminescence, 24 h | AID 2825;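 active means inhibition of 50% or more; inactive means inhibition below 50%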
TIM10 inh – TIM10 yeast growth inhibition. S. cerevisiae TIM10 strain growth, BacTiter-Glo luminescence, 24 h. inhibition, % at 10 µM. actives 1.4% (n = 330,000). AID 463195;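 active means inhibition of 40% or more at the single tested concentration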;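 further: wild-type TIM10 isogenic control strain grown at permissive 25 °C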
tim10-1 inh – inhibits growth of tim10-1 mutant yeast; S. cerevisiae tim10-1 ts strain growth, BacTiter-Glo, 24 h; inhibition, % at 20 µM; actives 2.2% (n = 330,000);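 active means inhibition of at least 40%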;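 further: mutant grown at 25 °C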
tim10-1 confirm – confirmation of tim10-1 mutant yeast growth inhibitors. shares compounds with tim10-1 inh. AID 463213. S. cerevisiae tim10-1 ts strain growth, BacTiter-Glo, 24 h. actives 56% (n = 7,400). inhibition, % at 20 µM;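 active means inhibition of yeast growth at or above a set limit in either of two repeat tests at 20 µM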;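 further: tim10-1 mutant grown at permissive 25 °C to find synthetic lethal compounds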
Numbers stand for hits; i = inactive; nt = no result given.

SMILES | tim23-1 inh | SKKanGAS inh | NALP3 yeast inh | TIM10 inh | tim10-1 inh | tim10-1 confirm
N#Cc1cc(O)c(-n2nnc3ccccc32)cc1C#N | i | i | i | i | i | nt
Cc1cc(O)c(C(=O)/C=C/c2ccc(C(C)C)cc2)c(=O)o1 | i | i | i | i | 43 | 33
O=[N+]([O-])c1cc(Cl)ccc1N1CCN(c2ccccc2O)CC1 | i | i | i | i | 59 | 53
COc1ccc(Cl)cc1NC(=S)NCCc1ccc(F)cc1 | i | i | i | i | 51 | 34
COc1ccc(N2CCN(c3cc(C)nc4ccc(OC)cc34)CC2)cc1 | i | i | i | i | 43 | i
COc1ccc(C2=CC(=O)C[C@H](c3ccc(Cl)cc3)C2)cn1 | i | nt | i | i | i | nt
Cc1cccc(NC(=S)NCCSc2ccc(Cl)cc2)c1 | i | i | i | i | 45 | i
CCc1cccc(NC(=O)CS(=O)Cc2nc(-c3ccc(C)cc3)oc2C)c1 (configuration not stated) | i | i | i | i | 47 | 35
Nn1cnc2c(c1=O)C1(CCCCC1)Cc1ccccc1-2 | i | i | i | i | i | nt
CC1(C(=O)OCC(=O)NCCNC(=O)COC(=O)C2(C)CC2(Cl)Cl)CC1(Cl)Cl (configuration not stated) | i | i | i | i | i | nt
COc1ccc(-c2cc(=O)oc3cc(OC(=O)C4CCCCC4)c(Cl)cc23)cc1 | i | i | i | i | 44 | 36
Cc1ccc(CC(=O)O/N=C(\N)c2ccccn2)cc1 | i | i | i | i | i | nt
Cc1ccc(S(=O)(=O)Nc2ccc(N=Nc3ccc(O)cc3)cc2)cc1 | i | i | i | i | 40 | 47
S=C(NCCc1ccc(Cl)cc1)NC1CCCC1 | i | i | i | i | 43 | i
Cc1c(C(=O)C(=O)N2CCN(C)CC2)c2ccccc2n1C | i | i | i | i | i | nt
CCc1cccc2c(C(=S)N3CCCC3)c[nH]c12 | i | i | i | i | i | nt
CCN1CCN(C(=O)c2ccc3c(c2)N(Cc2ccc(C)cc2)CCS3)CC1 | i | i | i | i | i | nt
Cc1ccc2c(c1)C(c1ccccc1)CC(=O)O2 (configuration not stated) | i | i | i | i | i | nt
CCSc1ccc2nnc(-c3cccc(F)c3)n2n1 | i | i | i | i | 40 | 34
Cc1cc(C(=O)CSc2nnc(-c3cccs3)o2)c(C)n1-c1ccccc1 | i | i | i | i | 48 | 34
CN(CC(=O)Nc1ccc(S(=O)(=O)N2CCCC2)cc1)CC(=O)Nc1ccc(F)c(F)c1F | i | i | i | i | i | nt
O=C(O)CCC(=O)Nc1cccc2cccnc12 | i | i | i | i | 72 | i
O=C(NCc1cccc(Cl)c1)c1ccc(CS(=O)Cc2ccc(Cl)cc2)o1 (configuration not stated) | i | i | i | i | i | nt
COc1ccc2[nH]c3c(N4CCC(O)(c5cccc(C(F)(F)F)c5)CC4)ncnc3c2c1 | i | i | i | i | 42 | i
CN(C)S(=O)(=O)c1ccc(C(=O)OCC(=O)c2csc(N3CCCCC3)n2)cc1 | i | nt | i | i | i | nt
SMILES | tim23-1 inh | SKKanGAS inh | NALP3 yeast inh | TIM10 inh | tim10-1 inh | tim10-1 confirm
CCN(CC)CCN(C(=O)c1ccc2ccccc2c1)c1nc2ccc(OC)cc2s1 | i | i | i | i | 49 | i
CCN1CCSc2ccc(C(=O)NCc3cccc(Br)c3)cc21 | i | i | i | i | 41 | 35
COc1cccc(CC(=O)OCC(=O)N(C)CC(=O)Nc2ccccc2Cl)c1 | i | nt | i | i | i | nt
O=C(NCc1ccco1)c1cccn2c(=O)c3sccc3nc12 | i | i | i | i | 40 | i
S=C(Nc1ccccc1Cl)N(Cc1ccccc1)Cc1ccccn1 | i | i | i | i | 47 | i
CCOC(=O)N1CCN(S(=O)(=O)c2ccc(C(=O)NNc3nc4cc(C)cc(C)c4s3)cc2)CC1 | i | i | i | i | 42 | i
CCC(C(=O)N1CCCCCC1)n1nc(C)n2c(cc3occc32)c1=O (configuration not stated) | i | i | i | i | i | nt
Cc1ccc(C(=O)N2CCN(c3ccc(NC(=O)c4ccc(Br)o4)cc3)CC2)cc1 | i | i | i | i | 52 | 31
CCCn1c(N)c(C(=O)CSc2nnc3ccccn23)c(=O)n(C)c1=O | i | nt | i | i | i | nt
COc1ccccc1OCCNC(=O)c1ccc(Br)cc1 | i | i | i | i | i | nt
Cn1cc(SCC(=O)O)c2ccccc21 | i | i | i | i | i | nt
C/C(=N\NC(=O)COc1cc(C)cc(C)c1)c1cccc(NC(=O)C2CCC2)c1 | i | i | i | i | i | nt
CC(C)c1ccc(S(=O)(=O)N2CCN(CC(=O)Nc3ccc4c(c3)OCO4)CC2)cc1 | i | nt | i | i | 52 | 40
COc1ccc(S(=O)(=O)n2ccc(-c3cnc(-c4ccccc4)s3)n2)cc1 | i | i | i | i | i | nt
CSc1ncccc1C(=O)NC1CC(C)(C)Cc2c1cnn2-c1ccccc1C (configuration not stated) | i | i | i | i | i | nt
O=C(Nc1ccc(Cl)cc1Cl)c1ccc(-c2ccccc2)cc1 | i | i | i | i | i | nt
O=C(CCCN1C(=O)/C(=C/c2ccco2)SC1=S)Nc1ccccc1C(=O)O | i | i | i | i | i | nt
Cc1sc(NC(=O)c2cc(-c3ccccc3)nc3ccccc23)c(C(N)=O)c1C | i | i | i | i | 41 | i
Cc1nn(-c2ccccc2)c(C)c1/C=N/NC(=O)c1ccc(F)cc1 | i | i | i | i | i | nt
Cc1ccc2c(c1)COc1c3ccc(C(=O)O)cc3nn1-2 | i | i | i | i | i | nt
O=C(OCc1ccc([N+](=O)[O-])cc1)C1CC(=O)N(CCc2ccccc2)C1 (configuration not stated) | i | i | i | i | 43 | i
Cc1ccc(NC(=O)CSc2nc3nn(-c4ccccc4)c(=O)c-3c3n2CCCCC3)cc1F | i | nt | i | i | i | nt
O=C(CCNC(=O)c1ccccc1Cl)Nc1ccc(Cl)c(C(F)(F)F)c1 | i | i | i | i | i | nt
Cc1cc(OC(F)F)ccc1NC(=S)NCCc1ccccc1 | i | i | i | i | 48 | i
COc1cc(NC(=O)c2ccccc2F)c(OC)cc1NC(=O)CN1CCOCC1 | i | i | i | i | 43 | i
COC(=O)C1=C(C)N=c2s/c(=C3\C(=O)Nc4ccccc43)c(=O)n2C1c1ccccc1 (configuration not stated) | i | i | i | i | 40 | i
CC(C)(C)c1cc(CCC(=O)NNC(=S)NC(=O)c2ccccc2)cc(C(C)(C)C)c1O | i | 97 | i | i | 46 | 31
CN(C)c1nc(NCc2ccccc2)nc(N/N=C/c2ccc3c(c2)OCO3)n1 | i | i | i | i | 40.9 | i
Cc1ccc(Nc2c(-c3ccco3)nc3nc(C)cc(C)n23)cc1 | i | i | i | i | 41 | i

Bioassay records deposited in PubChem BioAssay by several laboratories.
